Records with an inconclusive call do not appear. Calls of active or inactive are those of the source. Unless noted, calls follow the shape of the dose curve; as a rule, active = well fitted curve in the direction sought with a large enough effect in the repeat runs; inconclusive = weak or mixed curves; inactive = no such curve, though single readings can be large; an effect the other way counts as inactive or inconclusive.

A short description of experiment [1]: qHTS assay to identify small molecule antagonists of the glucocorticoid receptor (GR) signaling pathway - cell viability counter screen (AID 720693). Also: nearly all actives have a fitted effect of over 55% in size.
Experiment [2] in a line: qHTS assay for identifying genotoxic compounds that show differential cytotoxicity against isogenic chicken DT40 cell lines with known DNA damage response pathways - wild type cell line (AID 743012). Also: nearly all actives have a fitted effect of over 60% in size. Also: potency is read from the fitted curve at half-maximal effect. The gist of the method: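 Luminescent ATP viability signal (CellTiter-Glo, 30 min RT) recorded after wild type DT40 cells were incubated with compounds for 40 h at 37 C/5% CO2.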
A general note: Quantitative high-throughput screening tests each substance at several concentrations.

A short description of experiment [3]: qHTS assay for identifying genotoxic compounds that show differential cytotoxicity against isogenic chicken DT40 cell lines with known DNA damage response pathways - Rev3 mutant cell line (AID 743014). Also: nearly all actives have a fitted effect of over 55% in size. Also: potency is read from the fitted curve at half-maximal effect.
Experiment [4] is described as follows: qHTS assay to identify small molecule antagonists of the androgen receptor (AR) signaling pathway - cell viability counter screen (AID 743033; also: nearly all actives have a fitted effect of over 45% in size).
The nature of experiment [5]: qHTS assay to identify small molecule antagonists of the androgen receptor (AR) signaling pathway using the MDA cell line - cell viability counter screen (AID 743041; also: nearly all actives have a fitted effect of over 45% in size). The gist of the method:
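Compound exposure lasted 16 h at 37C in MDA-kb2 AR-luc cells stimulated with R1881. Protease-based CellTiter-Fluor reagent was applied for the final 30 min and fluorescence measured.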

Experiment [6] can be described thus: qHTS assay to identify small molecule antagonists of the thyroid receptor (TR) signaling pathway - cell viability counter screen (AID 743064). Also: nearly all actives have a fitted effect of over 50% in size. Also: potency is read from the fitted curve at half-maximal effect. The gist of the method: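 In-well cytotoxicity read by CellTiter-Fluor (30 min, 37 C) following 23.5 h exposure of GH3 cells bearing a TRE-luciferase sensor. Compounds were added alongside 1 nM (final) T3 to drive TR transactivation.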

Experiment [7] can be described thus: qHTS assay to identify small molecule antagonists of the thyroid receptor (TR) signaling pathway (AID 743065). Also: nearly all actives have a fitted effect of over 55% in size. Also: potency is read from the fitted curve at half-maximal effect. In a few lines:
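GH3.TRE-Luc rat pituitary cells (two TREs driving luciferase) were dosed with compound, then stimulated with 1 nM T3 (final) for 23.5 h at 37 C. ONE-Glo luminescence was the read-out, with CellTiter-Fluor fluorescence as the cytotoxicity counter-screen.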

For experiment [8], the system named is thyroid hormone receptor (rat, GH3 cells). Description: qHTS assay to identify small molecule agonists of the thyroid receptor (TR) signaling pathway (AID 743066; calls by dose curve).
Experiment [9] can be described thus: qHTS assay to identify small molecule antagonists of the estrogen receptor alpha (ER-alpha) signaling pathway - cell viability counter screen (AID 743074; calls by dose curve; also: nearly all actives have a fitted effect of over 45% in size).
Experiment [10] in a line: qHTS assay to identify small molecule antagonists of the estrogen receptor alpha (ER-alpha) signaling pathway using the BG1 cell line - cell viability counter screen (AID 743081).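 Also: compound given together with 17beta-estradiol as the ER stimulus; series mostly up to about 70 µM; nearly all actives have a fitted effect of over 45% in size.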
Experiment [11] addresses Aromatase (Homo sapiens) (UniProt P11511). Description: qHTS assay to identify aromatase inhibitors (AID 743083). Also: nearly all actives have a fitted effect of over 55% in size. Also: potency is read from the fitted curve at half-maximal effect.
For experiment [12], the target named is Estrogen receptor (Homo sapiens) (UniProt P03372). Description: qHTS assay to identify small molecule antagonists of the estrogen receptor alpha (ER-alpha) signaling pathway (AID 743069; active = well fitted curve in the direction sought with a large enough effect in the signal ratio in the repeat runs, not every such curve was filed as active; the % refers to the signal ratio). In a few lines:
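In this cell-based reporter format, GripTite HEK293 cells harbouring ER-alpha-UAS-bla were grown overnight with 2% charcoal-stripped FBS, dosed with DMSO-dissolved compounds, then challenged with 17beta-estradiol. After 18 hr at 37C, beta-lactamase activity was detected by FRET fluorescence.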

Experiment [13] shares this target. Description: qHTS assay to identify small molecule agonists of the estrogen receptor alpha (ER-alpha) signaling pathway (AID 743075; calls by dose curve).
Experiment [14] has the same target. The experiment can be described thus: qHTS assay to identify small molecule agonists of the estrogen receptor alpha (ER-alpha) signaling pathway using the BG1 cell line (AID 743079). Also: nearly all actives have a fitted effect of over 20% in size. Also: potency is read from the fitted curve at half-maximal effect.
A short description of experiment [15]: qHTS assay to identify small molecule antagonists of the estrogen receptor alpha (ER-alpha) signaling pathway using the BG1 cell line (AID 743080; calls by dose curve;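 also: BG1 cells stimulated with 17beta-estradiol alongside compound; series mostly up to about 70 µM; nearly all actives have a fitted effect of over 25% in size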). In a few lines:
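Readout is ONE-Glo luminescence, taken 30 min at room temperature after reagent addition, preceded by a CellTiter-Fluor viability read; BG1-Luc-4E2 cells had received compound and 17beta-estradiol for 21.5 h at 37 C.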

The nature of experiment [16]: qHTS assay for identifying genotoxic compounds that show differential cytotoxicity against isogenic chicken DT40 cell lines with known DNA damage response pathways - Rad54/Ku70 mutant cell line (AID 743015). Also: nearly all actives have a fitted effect of over 60% in size. Also: potency is read from the fitted curve at half-maximal effect.

Estrogen receptor (Homo sapiens), sequence (P03372 whole entry, looked up): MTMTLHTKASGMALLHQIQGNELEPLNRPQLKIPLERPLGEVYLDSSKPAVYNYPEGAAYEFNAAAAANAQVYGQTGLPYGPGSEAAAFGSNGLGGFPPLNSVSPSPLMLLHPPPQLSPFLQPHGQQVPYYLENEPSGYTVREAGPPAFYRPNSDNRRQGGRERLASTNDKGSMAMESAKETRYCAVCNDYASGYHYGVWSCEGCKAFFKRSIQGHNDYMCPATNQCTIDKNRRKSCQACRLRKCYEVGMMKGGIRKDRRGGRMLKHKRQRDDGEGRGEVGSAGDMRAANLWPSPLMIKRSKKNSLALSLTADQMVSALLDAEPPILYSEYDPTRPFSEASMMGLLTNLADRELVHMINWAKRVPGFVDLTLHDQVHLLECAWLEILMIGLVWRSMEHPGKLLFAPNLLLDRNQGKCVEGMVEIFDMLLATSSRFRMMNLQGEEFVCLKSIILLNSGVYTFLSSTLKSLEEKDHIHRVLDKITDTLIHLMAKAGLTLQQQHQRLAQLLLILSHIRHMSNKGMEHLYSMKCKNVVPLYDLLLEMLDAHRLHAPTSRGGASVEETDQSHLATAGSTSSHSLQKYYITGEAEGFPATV
Aromatase (Homo sapiens), sequence (P11511 whole entry, looked up): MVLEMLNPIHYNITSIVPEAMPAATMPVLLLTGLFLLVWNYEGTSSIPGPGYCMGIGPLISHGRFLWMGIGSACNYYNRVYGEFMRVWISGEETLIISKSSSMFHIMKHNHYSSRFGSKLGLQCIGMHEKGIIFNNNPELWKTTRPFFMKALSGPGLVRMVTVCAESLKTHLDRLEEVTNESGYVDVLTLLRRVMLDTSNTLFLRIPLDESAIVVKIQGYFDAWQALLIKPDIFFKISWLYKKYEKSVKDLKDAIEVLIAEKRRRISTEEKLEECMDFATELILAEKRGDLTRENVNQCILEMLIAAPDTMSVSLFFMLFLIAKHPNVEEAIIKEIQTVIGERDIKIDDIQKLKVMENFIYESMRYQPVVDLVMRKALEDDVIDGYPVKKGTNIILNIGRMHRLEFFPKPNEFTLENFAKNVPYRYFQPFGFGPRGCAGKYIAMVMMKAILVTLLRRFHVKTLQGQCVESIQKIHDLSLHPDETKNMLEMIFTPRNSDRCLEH

For the compound `Cc1ccc([N+](=O)[O-])c(N)c1`, the result in [1], in experiment [4] and in experiment [8] was inactive. In addition, the Potency result in experiment [2], in [3], in experiment [5], in experiment [6], in experiment [7] and in [9] was “inactive” in each case. Besides, the Potency result in [10] and in experiment [11] was “inactive” each time.
On to `O=Cc1ccc(F)c(Br)c1`, for which the result in experiment [1], in experiment [4], in experiment [8], in experiment [13] and in [15] was inactive. For the same compound, the Potency entry in experiment [2], in [3], in [5], in [6], in experiment [7] and in experiment [12] was “inactive” in each case. The Potency entry in experiment [9], in experiment [14], in [10] and in experiment [11] was “inactive” each time.
With `CC[C@H]1CC[C@H](NCc2cc3c(cc2OC)[C@H]2C[C@H]2C(=O)N3C)[C@H](c2ccccc2)N1`, the compound was classed as inactive in [1], in experiment [4] and in experiment [13]. For the same compound, the Potency in experiment [2] is 6.86 µM (active); in experiment [3] it was 4.86 µM (active); in experiment [16], 4.86 µM (active); in [6] it was 24.3 µM (active); in [7], 19.3 µM (active); in experiment [11], 68.6 µM (active). Further, the Potency entry in experiment [12] and in experiment [9] was “inactive” in each case.
On to `CCCCCCOc1ccc(N)cc1`, for which the result in [1], in [4], in experiment [8] and in experiment [13] was inactive. Further, the Potency is 61.1 µM (active) in experiment [2], 43.3 µM (active) in experiment [3], 54.5 µM (active) in experiment [16] and 9.69 µM (active) in [14]. Moreover, the Potency entry in [5] and in experiment [10] was “inactive” in each case.
For the compound `CCCc1c2oc(C(=O)O)cc(=O)c2cc2c(=O)cc(C(=O)O)n(CC)c12`, the compound was classed as inactive in experiment [1], in [4], in experiment [13] and in experiment [15]. The Potency entry in [2], in experiment [3], in experiment [16], in experiment [12], in experiment [14] and in experiment [10] was “inactive” each time. The Potency result in experiment [11] is “inactive”.
Take `CC(C)S`: the result in [1], in experiment [4], in [8], in experiment [13] and in experiment [15] was inactive. The Potency entry in experiment [2], in experiment [3], in experiment [5], in [6], in experiment [7] and in [12] was “inactive” in each case. The Potency result in [9], in experiment [14], in experiment [10] and in experiment [11] was “inactive” each time.
Regarding `CC1=CC(=O)CC(C)(C)C1=O`, the result in [1], in [4], in experiment [8], in experiment [13] and in [15] was inactive. Moreover, the Potency entry in [2], in experiment [3], in experiment [16], in experiment [6], in [7] and in experiment [12] was “inactive” throughout. The Potency entry in experiment [9], in experiment [14], in [10] and in experiment [11] was “inactive” in each case.
As to `COc1ccc2nc(NC(=O)Nc3ccccc3)sc2c1`, the compound was called inactive in [1], in experiment [4] and in [8]. Also, the Potency in experiment [2] is 18.8 µM (active); in [3] it was 26.6 µM (active). For the same compound, the Potency result in experiment [5], in experiment [9], in [10] and in [11] was “inactive” in each case.
Take `CCNCCO`: the result in [1], in [4] and in experiment [8] was inactive. The Potency result in experiment [2], in [3], in [16], in experiment [7], in experiment [9] and in [10] was “inactive” each time. In addition, the Potency result in experiment [11] was “inactive”.
In the case of `CCCCCCCCOC(=O)CCCCCCCCC(=O)OCCCCCCCC`, the compound was classed as inactive in [1], in experiment [4], in experiment [8], in experiment [13] and in experiment [15]. Also, the Potency in experiment [2] was 68.6 µM (active); in experiment [3], 17.2 µM (active). The Potency entry in experiment [5], in [6], in [7], in [12], in [9] and in experiment [14] was “inactive” in each case. Also, the Potency entry in experiment [10] and in [11] was “inactive” in each case.

The record behind these values is PubChem BioAssay (Tox21).
